A short description of experiment [1]: qHTS assay to identify small molecule agonists of the peroxisome proliferator-activated receptor delta (PPARd) signaling pathway - cell viability counter screen (AID 743211). Also: nearly all actives have a fitted effect of over 55% in size. Also: potency is read from the fitted curve at half-maximal effect. The method, boiled down:
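HEK293H PPARd-bla, 3000 cells/well; 5 h preincubation 37C/5% CO2; cpd in DMSO, 17 h 37C; B/G FRET substrate 2 h RT; CellTiter-Glo 30 min RT, luminescence.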

Experiment [2] addresses Peroxisome proliferator-activated receptor delta (Homo sapiens) (UniProt Q03181). The experiment can be described thus: qHTS assay to identify small molecule agonists of the peroxisome proliferator-activated receptor delta (PPARd) signaling pathway (AID 743212; calls by dose curve). In outline: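 Beta-lactamase reporter read by fluorescence (LiveBLAzer B/G FRET, 2 h, room temperature). Test agents, in DMSO, incubated at 37 C with PPARd-bla HEK293H cells.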

Experiment [3] in a line: qHTS assay to identify small molecule antagonists of the peroxisome proliferator-activated receptor delta (PPARd) signaling pathway - cell viability counter screen (AID 743213). Also: nearly all actives have a fitted effect of over 50% in size. Also: potency is read from the fitted curve at half-maximal effect. In outline:
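Luminescence from CellTiter-Glo, added after the bla read and incubated 30 min at room temperature, gives viability of HEK293H PPARd-bla cells exposed to compounds for 17 h at 37 C with 300 nM L165041.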

The target in experiment [4] is Peroxisome proliferator-activated receptor delta (Homo sapiens) (UniProt Q03181). In words: qHTS assay to identify small molecule antagonists of the peroxisome proliferator-activated receptor delta (PPARd) signaling pathway (AID 743215; active = well fitted inhibition curve with a large enough effect in the signal ratio in the repeat runs, not every such curve was filed as active; the % refers to the signal ratio;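 also: cells stimulated with agonist L165041 at 300 nM final during compound exposure; series mostly up to about 62 µM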). The method, boiled down:
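HEK293H GeneBLAzer PPARd UAS-bla reporter cells; cpd + L165041 300 nM final, 17 h 37 C; LiveBLAzer B/G FRET substrate 2 h RT; fluorescence intensity read-out. Antagonist mode.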

Experiment [5] has as its target Bile acid receptor (Homo sapiens) (UniProt Q96RI1). In words: qHTS assay to identify small molecule antagonists of the farnesoid-X-receptor (FXR) signaling pathway (AID 743217; active = well fitted inhibition curve with a large enough effect in the signal ratio in the repeat runs, not every such curve was filed as active; the % refers to the signal ratio). The method, boiled down: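 Read-out: beta-lactamase FRET fluorescence (LiveBLAzer B/G substrate, 2 h, room temperature) in GeneBLAzer FXR-UAS-bla HEK 293T cells. Compounds were co-dosed with 50 uM chenodeoxycholic acid (final) and incubated 16 h at 37 °C.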

Experiment [6] can be described thus: qHTS assay to identify small molecule agonists of the farnesoid-X-receptor (FXR) signaling pathway - cell viability counter screen (AID 743218). Also: nearly all actives have a fitted effect of over 45% in size. Also: potency is read from the fitted curve at half-maximal effect. In outline:
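Luminescence from CellTiter-Glo, read after 30 min at RT, reports viability of GeneBLAzer FXR-UAS-bla HEK 293T cells treated 16 h with compounds in the wells used for the beta-lactamase reporter.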

The target in experiment [7] is Bile acid receptor (Homo sapiens) (UniProt Q96RI1). In words: qHTS assay to identify small molecule agonists of the farnesoid-X-receptor (FXR) signaling pathway (AID 743220; active = well fitted activation curve with a large enough effect in the signal ratio in the repeat runs, not every such curve was filed as active; the % refers to the signal ratio). The method, boiled down:
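FXR-UAS-bla HEK 293T cells carrying a UAS-driven beta-lactamase reporter were plated for 5 h at 37C/5% CO2, then exposed to DMSO-dissolved Tox21 10K compounds for 16 h at 37C. A LiveBLAzer B/G FRET substrate was loaded for 2 h at room temperature before fluorescence reading.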

A short description of experiment [8]: qHTS assay to identify small molecule antagonists of the farnesoid-X-receptor (FXR) signaling pathway - cell viability counter screen (AID 743221; active = well fitted cell-killing curve with a large enough effect in the repeat runs, not every such curve was filed as active; also: nearly all actives have a fitted effect of over 50% in size). The method, boiled down: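 Luminescence from CellTiter-Glo measures cytotoxicity in GeneBLAzer FXR-UAS-bla HEK 293T cells. Cells were exposed to compounds with 50 uM chenodeoxycholic acid (final) for 16 h at 37 C, in wells also used for the reporter readout.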

For experiment [9], the target named is Vitamin D3 receptor (Homo sapiens) (UniProt P11473). In words: qHTS assay to identify small molecule agonists of the vitamin D receptor (VDR) signaling pathway (AID 743222; calls by dose curve). The method, boiled down: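 Beta-lactamase reporter readout (LiveBLAzer B/G FRET, 2 h RT) in VDR-bla cells after 16 h compound treatment at 37C, 5% CO2; cells pre-incubated 4 h before pin transfer of DMSO solutions.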
Chain of Vitamin D3 receptor (Homo sapiens) (P11473 whole entry, looked up): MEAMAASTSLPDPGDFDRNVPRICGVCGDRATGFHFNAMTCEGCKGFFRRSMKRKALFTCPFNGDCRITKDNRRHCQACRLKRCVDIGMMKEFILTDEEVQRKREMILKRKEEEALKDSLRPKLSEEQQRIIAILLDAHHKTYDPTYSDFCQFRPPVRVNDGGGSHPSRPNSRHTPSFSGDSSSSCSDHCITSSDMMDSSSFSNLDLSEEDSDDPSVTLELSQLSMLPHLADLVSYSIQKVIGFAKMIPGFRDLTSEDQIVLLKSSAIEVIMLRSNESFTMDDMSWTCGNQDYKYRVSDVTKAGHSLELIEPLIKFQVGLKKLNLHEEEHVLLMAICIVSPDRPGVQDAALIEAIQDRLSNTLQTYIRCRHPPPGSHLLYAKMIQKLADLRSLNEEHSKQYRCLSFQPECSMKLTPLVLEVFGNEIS

The target is the same in experiment [10]. The experiment can be described thus: qHTS assay to identify small molecule antagonists of the vitamin D receptor (VDR) signaling pathway (AID 743223; active = well fitted inhibition curve with a large enough effect in the signal ratio in the repeat runs, not every such curve was filed as active; the % refers to the signal ratio). The method, boiled down:
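Antagonist mode uses 1alpha,25-dihydroxyvitamin D3 at 3 nM final as stimulus. VDR-bla cells receive compounds in DMSO, incubate 16 h at 37C, then a beta-lactamase FRET substrate for 2 h at room temperature before fluorescence measurement.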

This note sets out measurements from PubChem BioAssay (Tox21).

Records with an inconclusive call do not appear. A number with no mark means an inactive call. Calls of active or inactive are those of the source. Unless noted, calls follow the shape of the dose curve; as a rule, active = well fitted curve in the direction sought with a large enough effect in the repeat runs; inconclusive = weak or mixed curves; inactive = no such curve, though single readings can be large; an effect the other way counts as inactive or inconclusive.
% is scaled to controls: 0 for no effect and ±100 for the full control effect.

Chain of Peroxisome proliferator-activated receptor delta (Homo sapiens) (Q03181 whole entry, looked up): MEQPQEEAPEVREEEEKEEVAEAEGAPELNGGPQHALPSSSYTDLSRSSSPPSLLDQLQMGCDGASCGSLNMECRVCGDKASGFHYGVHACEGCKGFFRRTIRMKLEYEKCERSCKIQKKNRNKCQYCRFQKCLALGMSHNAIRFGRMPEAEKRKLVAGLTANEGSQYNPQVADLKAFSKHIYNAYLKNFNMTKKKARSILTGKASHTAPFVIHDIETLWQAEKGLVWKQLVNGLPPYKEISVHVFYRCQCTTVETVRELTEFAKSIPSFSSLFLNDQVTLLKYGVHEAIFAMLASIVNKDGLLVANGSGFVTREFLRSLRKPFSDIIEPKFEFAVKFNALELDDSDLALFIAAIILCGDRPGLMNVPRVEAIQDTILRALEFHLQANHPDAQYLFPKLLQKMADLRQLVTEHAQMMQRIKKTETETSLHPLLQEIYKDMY
Chain of Bile acid receptor (Homo sapiens) (Q96RI1 whole entry, looked up): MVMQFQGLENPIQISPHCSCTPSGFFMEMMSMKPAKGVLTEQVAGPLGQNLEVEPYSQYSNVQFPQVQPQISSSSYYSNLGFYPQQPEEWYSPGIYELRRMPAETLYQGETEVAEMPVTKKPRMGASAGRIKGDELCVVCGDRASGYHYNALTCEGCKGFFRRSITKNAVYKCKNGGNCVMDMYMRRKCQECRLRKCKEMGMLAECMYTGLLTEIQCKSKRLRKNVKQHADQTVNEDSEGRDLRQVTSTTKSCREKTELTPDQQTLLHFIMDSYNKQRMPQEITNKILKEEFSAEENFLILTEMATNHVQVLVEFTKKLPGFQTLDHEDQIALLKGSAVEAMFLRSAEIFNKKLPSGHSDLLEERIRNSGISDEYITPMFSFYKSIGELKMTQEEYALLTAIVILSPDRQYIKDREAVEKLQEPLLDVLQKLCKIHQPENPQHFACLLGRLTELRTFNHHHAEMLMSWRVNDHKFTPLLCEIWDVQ

On to `O=C(O)c1ccncc1`, for which the Potency entry in experiment [1], in experiment [2], in experiment [3], in experiment [6] and in experiment [8] was “inactive” throughout. The compound was classed as inactive in experiment [4], in [5], in [7], in experiment [9] and in [10].
As for `O=C(O)c1ccc2cc(O)ccc2c1`, the Potency entry in experiment [1], in experiment [2], in [3], in [6] and in [8] was “inactive” in each case. For the same compound, the compound was called inactive in [4], in experiment [5], in experiment [7], in experiment [9] and in experiment [10].
Turning to `CC1(C)CC(O)CC(C)(C)N1[O]`, the Potency result in experiment [1], in [2], in experiment [3], in [6] and in [8] was “inactive” each time. The compound was classed as inactive in experiment [4], in experiment [5], in [9] and in [10].
As to `CCCCCCCCCCCCCCCCC(=O)O`, the Potency result in [1], in experiment [2], in experiment [3], in experiment [6] and in experiment [8] was “inactive” each time. In addition, the outcome in experiment [4], in [5], in experiment [7] and in experiment [9] was inactive.
For `CC1(C)[C@@H]2CC[C@]3(C2)[C@@H]1C(=O)CCC3(C)C`, the Potency entry in [1], in experiment [2], in experiment [3], in experiment [6] and in experiment [8] was “inactive” in each case. For the same compound, the result in experiment [4], in experiment [5], in experiment [7], in experiment [9] and in experiment [10] was inactive.
With `Oc1ccc(Oc2ccccc2)cc1`, the Potency result in experiment [1], in experiment [2], in experiment [3], in experiment [6] and in experiment [8] was “inactive” in each case. For the same compound, the compound was called inactive in [4], in experiment [5], in [7], in [9] and in experiment [10].
On to `O=C1C=CCCC1`, for which the Potency result in experiment [1], in experiment [2], in experiment [3] and in [6] was “inactive” throughout. In addition, the result in experiment [4] and in experiment [5] was inactive.
With `O=P(c1ccccc1)(c1ccccc1)c1ccccc1`, the Potency entry in [1], in experiment [2], in experiment [3] and in experiment [6] was “inactive” each time. For the same compound, the compound was classed as inactive in experiment [4], in experiment [5], in experiment [9] and in [10].
Take `NC(=O)c1cc[n+](CC2=C(C(=O)[O-])N3C(=O)[C@@H](NC(=O)Cc4cccs4)[C@H]3SC2)cc1`: the Potency result in experiment [1], in experiment [2], in experiment [3], in experiment [6] and in experiment [8] was “inactive” each time. For the same compound, the compound was called inactive in experiment [4], in experiment [5], in experiment [7] and in [9].
Consider `CCC(=O)O[C@]1(C(=O)COC)[C@@H](C)C[C@H]2[C@@H]3CCC4=CC(=O)C=C[C@]4(C)C3(F)[C@@H](O)C[C@@]21C` (stereo not given in full), for which the Potency result in [1], in experiment [2], in experiment [3], in [6] and in [8] was “inactive” throughout. Also, the outcome in experiment [4], in experiment [5], in [9] and in experiment [10] was inactive.
In the case of `CC(C)Oc1ccccc1O`, the Potency entry in experiment [1], in experiment [2], in experiment [3], in [6] and in experiment [8] was “inactive” each time. Also, in experiment [4], the call was inactive.
On to `O=C(OCCCCCOC(=O)c1ccccc1)c1ccccc1`, for which the Potency result in experiment [1], in experiment [2], in experiment [3] and in [6] was “inactive” each time. Moreover, in experiment [4], the result was inactive.
With `CCCCCCOC(=O)c1ccccc1`, the Potency result in experiment [1], in experiment [2], in experiment [3] and in experiment [8] was “inactive” in each case. Moreover, the outcome in experiment [5], in experiment [9] and in experiment [10] was inactive. The Potency in experiment [6] was 30.9 µM (active).
For `CC(C)=CCCC(C)C=O` (stereo not given), the Potency entry in [1], in [2], in experiment [3], in experiment [6] and in experiment [8] was “inactive” in each case. For the same compound, the call in experiment [5], in experiment [9] and in experiment [10] was inactive.
On to `CCCCCCCCOCCCN`, for which the Potency in experiment [1] is 49 µM (active); in experiment [3] it was 24.5 µM (active). Moreover, the Potency result in experiment [2] and in [8] was “inactive” throughout. Further, the compound was classed as inactive in [4] and in [9].
With `COC(=O)c1cc(Cl)ccc1[N+](=O)[O-]`, the Potency entry in experiment [1], in experiment [2], in experiment [3], in experiment [6] and in [8] was “inactive” throughout. The compound was called inactive in experiment [4], in [9] and in [10].
For the compound `O=C1OC(=O)C2CC=CCC12` (stereo not given), the Potency entry in experiment [1], in experiment [2], in experiment [3] and in experiment [8] was “inactive” each time. For the same compound, the result in experiment [4], in experiment [9] and in experiment [10] was inactive.
On to `N#C[C@@H]1CC(F)(F)CN1C(=O)CNC1CC2CCC(C1)N2c1ncccn1` (stereo not given in full), for which the Potency entry in [1], in experiment [2], in experiment [3], in experiment [6] and in [8] was “inactive” in each case. The compound was classed as inactive in experiment [5] and in [7].
With `C=CC(C)(O)CC/C=C(/C)CCC=C(C)C` (stereo not given), the Potency entry in [1], in [2], in experiment [3] and in experiment [8] was “inactive” each time. The result in [5] and in experiment [7] was inactive.
As for `CS(C)=O`, the Potency entry in experiment [1], in [2], in [3], in [6] and in experiment [8] was “inactive” in each case. For the same compound, the outcome in experiment [5], in experiment [7] and in experiment [9] was inactive.
With `CCOC(OCC)OCC`, the Potency result in experiment [1], in [2], in [3], in experiment [6] and in [8] was “inactive” throughout. Further, the outcome in experiment [5], in experiment [9] and in experiment [10] was inactive.
Regarding `CCCCCCCCCCCCCCCCCCCl`, the activity change, negative = cytotoxicity is 0.407% [at 5.95 µM] in [1] and 0.201% [at 5.95 µM] in experiment [8]. Further, the activation in [2] was 0.183% [at 5.95 µM]; in experiment [9], 1.2% [at 6.01 µM]. The viability change, negative = cytotoxic in experiment [3] is -29.3% [at 6.26 µM]. In addition, the results for the activity change, negative = inhibition in [5] and in experiment [10] were -9.56% [at 5.95 µM] and 1.88% [at 6.95 µM], respectively.
Consider `COc1ccc(CN(CCN(C)C)c2ncccn2)cc1`, for which the Potency result in [1], in experiment [2], in experiment [3] and in [6] was “inactive” each time. Further, the call in experiment [5], in [9] and in [10] was inactive.
Turning to `C=CC(O)CCCCC` (stereo not given), the Potency entry in experiment [1], in experiment [2], in experiment [3], in experiment [6] and in experiment [8] was “inactive” each time. Also, the compound was called inactive in [5], in experiment [7] and in [9].
With `CCC1=C(C)CN(C(=O)NCCc2ccc(S(=O)(=O)NC(=O)NC3CCC(C)CC3)cc2)C1=O` (stereo not given), the Potency entry in [1], in experiment [2], in experiment [3], in [6] and in experiment [8] was “inactive” each time. Further, the compound was classed as inactive in experiment [4], in experiment [9] and in [10].
As to `COc1ccc(/C=C/S(=O)(=O)NC(=O)c2ccc(C)cc2Cl)cc1`, the Potency entry in [1], in experiment [2], in experiment [3], in [6] and in experiment [8] was “inactive” in each case. For the same compound, the call in experiment [5], in [7] and in experiment [10] was inactive.
As for `CC(C)(O)C(=O)O`, the Potency result in [1], in experiment [2], in [3], in experiment [6] and in experiment [8] was “inactive” in each case. Also, the compound was called inactive in experiment [4], in experiment [9] and in [10].
In the case of `CC1(C)C(=O)NC(=O)N1CO`, the Potency result in experiment [1], in experiment [2], in [3] and in experiment [8] was “inactive” throughout. The compound was called inactive in experiment [4], in [9] and in [10].
